Assay outcomes (PubChem)
Nrf2 block: Nrf2 pathway inhibition | A549 ARE-Fluc reporter, luciferase luminescence, 18-24 h | Potency, µM (titrated, usually from 46 µM), without a hit: at the top dose activity change, negative = inhibition, actives largely listed as inhibitors | 2.1% of 360,000 active; further: on the % scale 0 is the no-effect control and ±100 the full control effect; nearly all actives have a fitted effect of over 60% in size
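A549 ARE_Fluc cells (5000/well, 5% FBS OPTI-MEM) pre-incubated 2 h, then treated with compounds 18-24 h at 37C/5% CO2 in concentration-response. CellTiter-Fluor viability read first; BugLite luciferase luminescence after 15 min at room temperature gives Nrf2 activity.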
rTrxR1 inhibitor: inhibitors of rat thioredoxin reductase 1; O89049; recombinant rTrxR1, NADPH fluorescence consumption, selenite substrate; Potency, µM (doses to about 114 µM), for the others: top-dose activity change, negative = inhibition, usual class: inhibitors; 1% of 390,000 active; further: on the % scale 0 is the no-effect control and ±100 the full control effect; nearly all actives have a fitted effect of over 65% in size
Target sequence (O89049 whole entry, looked up): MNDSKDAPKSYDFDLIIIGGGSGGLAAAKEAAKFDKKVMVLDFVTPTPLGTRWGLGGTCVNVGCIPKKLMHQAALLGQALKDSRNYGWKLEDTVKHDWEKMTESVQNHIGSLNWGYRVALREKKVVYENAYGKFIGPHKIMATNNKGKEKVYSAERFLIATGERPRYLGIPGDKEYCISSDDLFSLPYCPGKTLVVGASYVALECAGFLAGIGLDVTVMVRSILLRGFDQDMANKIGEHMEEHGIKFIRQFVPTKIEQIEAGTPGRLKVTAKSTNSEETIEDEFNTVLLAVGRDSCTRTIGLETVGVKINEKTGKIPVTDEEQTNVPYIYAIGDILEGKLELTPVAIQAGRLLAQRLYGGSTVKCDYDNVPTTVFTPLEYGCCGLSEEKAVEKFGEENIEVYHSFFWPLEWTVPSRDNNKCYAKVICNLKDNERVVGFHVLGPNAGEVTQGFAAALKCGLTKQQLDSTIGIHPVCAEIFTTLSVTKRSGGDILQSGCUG
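Rat TrxR1 (90 nM in the dispensed reagent) was pre-reduced with 400 uM NADPH for 5 min at room temperature, then incubated with compound for 15 min. After 400 uM selenite was added, NADPH fluorescence (Ex 340/Em 450 nm) was followed for 8 min.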
mIDH1 inhibitor: inhibitors of human mutant IDH1 R132H | O75874 | IDH1-R132H enzyme, NADPH consumption, diaphorase/resazurin fluorescence | Potency, µM (highest dose often 76.6 µM), for inactives: at the highest dose activity change, negative = inhibition, usual class: inhibitors | 0.093% of 390,000 active; further: on the % scale 0 is the no-effect control and ±100 the full control effect; nearly all actives have a fitted effect of over 65% in size
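IDH1-R132H (0.5 ug/mL dispensed) in pH 7.5 Tris buffer was preincubated 30 min with compound, then given a substrate mix of 0.016 mM NADPH and 2 mM alpha-KG for 80 min at room temperature; remaining NADPH was read by diaphorase/resazurin fluorescence.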
Mito fusion yeast: blocks mitochondrial division or promotes mitochondrial fusion; S. cerevisiae fusion-defective mutant growth rescue, CellTiterGlo 48 h; Potency, µM (series often up to 46.1 µM), for inactives: at the top dose growth rescue (activation), actives largely listed as activators; 0.23% of 320,000 active; AID 485298; further: % of control where 0% means no effect; nearly all actives have a fitted effect of over 45% in size
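Temperature-sensitive fusion-defective S. cerevisiae (e.g. fzo1-1, mgm1-5) were grown with compound in YPEG medium (3% ethanol, 3% glycerol) for 48 hours at 37C. Growth rescue was measured as viability by CellTiterGlo luminescence after 10 minutes at ambient.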
A549 tox-1: kills or reduces viability of A549 cells in Nrf2 counter-screen; Potency, µM (titrated, usually from 46 µM), inactives show at the top dose activity change, negative = cytotoxicity, actives largely listed as inhibitors; 0.16% of 390,000 active; A549 ARE-Fluc cells, CellTiter-Fluor viability, 18-24 h; further: on the % scale 0 is the no-effect control and ±100 the full control effect
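A549 ARE-Fluc cells in 5% FBS OPTI-MEM, 5000 cells/well, rested 2 h then exposed to compounds in concentration-response for 18-24 h at 37 °C. Viability by CellTiter-Fluor fluorescence (Ex 405/Em 525) after 30 min; luciferase luminescence (BugLite, 15 min, RT) read afterwards.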
TrxR1 substrate: substrates of rat thioredoxin reductase 1; purified TrxR1 substrate turnover, NADPH consumption readout; Potency, µM (highest dose often 114 µM), without a hit: at the top dose activity change, negative = substrate turnover; O89049; 0.01% of 390,000 active; further: on the % scale 0 is the no-effect control and ±100 the full control effect; nearly all actives have a fitted effect of over 50% in size
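Rat TrxR1, dispensed at 90 nM, was prereduced with 400 uM NADPH (final) for 5 min at ~22 deg C, then incubated with compound 15 min before 400 uM selenite. A first-read NADPH fluorescence drop versus no-compound background flagged substrates.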
FLuc counter 3: firefly luciferase inhibition, Nrf2 hit validation; Potency, µM (highest dose often 57.5 µM), for the others: at the top dose activity change, negative = inhibition, most hits filed as inhibitors; purified firefly luciferase, luminescence inhibition; 4% of 1,400 active; shares compounds with Nrf2 block; further: on the % scale 0 is the no-effect control and ±100 the full control effect; nearly all actives have a fitted effect of over 65% in size
A549 tox-2: counter-screen for Nrf2 inhibitors: cytotoxicity in A549 ARE cells; shares compounds with Nrf2 block; A549 ARE-Fluc cells, cytotoxicity counterscreen; Potency, µM (top dose mostly 46.1 µM), inactives show at the top dose activity change, negative = cytotoxicity, hits mostly inhibitors; 2% of 1,400 active; AID 720523;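 further: cells exposed to compounds for 18 to 24 hours; on the % scale 0 is the no-effect control and ±100 the full control effect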
Nrf2 ARE inh: reduces Nrf2 ARE reporter signal in A549 cells | shares compounds with Nrf2 block | A549 ARE-firefly luciferase reporter, luminescence | Potency, µM (doses to about 46.1 µM), inactives show at the highest dose activity change, negative = inhibition, actives largely listed as inhibitors | 74% of 1,400 active; further: on the % scale 0 is the no-effect control and ±100 the full control effect; nearly all actives have a fitted effect of over 65% in size
* = called active by the depositor; ? = inconclusive; . = not tested or not shown; [ ] = another dose, or the depositor's remark. Hits are enriched below; roughly 3.1% of the tested compounds scored in any of these assays. The call rests on the fitted dose curve; in most records, active means well fitted curve in the direction sought with a large enough effect; inconclusive means small, poorly fitted or top-dose-only effect, or another doubt; inactive means no such curve, though single readings can be large; an effect the other way counts as inactive or inconclusive. Potency means the concentration at half of the fitted maximal effect.

SMILES	Nrf2 block	rTrxR1 inhibitor	mIDH1 inhibitor	Mito fusion yeast	A549 tox-1	TrxR1 substrate	FLuc counter 3	A549 tox-2	Nrf2 ARE inh
CCCc1ccc(-c2ccc(/C=C/C(=O)O)cc2)nc1	0.0366µM*	-5.7%	4.1%	?	-0.2%	14.3%	0.269µM*	-3.8%	0.058µM*
Cc1ccccc1-c1cc(C(=O)Nc2sc(C)c(C)c2C(N)=O)c2ccccc2n1	.	-19.2%	1.9%	17.4%	-21.4%	-9.8%	.	.	.
C[C@H]1CN([C@@H](C)CO)C(=O)c2cccc(NS(=O)(=O)c3ccc(F)cc3)c2O[C@H]1CN(C)Cc1ccc(Cl)c(Cl)c1	5.17µM*	11.4%	-16.7%	.	-14.8%	-3.1%	3.1%	?	18.4µM*
Cc1ccc(SCc2nc(-c3ccc(C(=O)Nc4cc(C)ccc4C)cc3)oc2C)cc1	5.8µM*	3.2%	6.4%	.	-2.5%	-4.4%	-1.8%	-5.7%	7.31µM*
CCOc1ccccc1NC(=O)c1cc(S(=O)(=O)N2CCOCC2)cn1C	?	2.4%	0.0%	.	-0.9%	-7.2%	.	.	.
COc1ccc(N2CCN(c3ncnc4c3[nH]c3ccccc34)CC2)cc1	5.8µM*	-5.7%	6.2%	1.2%	-10.0%	-3.3%	1.3%	-0.4%	2.91µM*
Cc1noc(C)c1CSCC(=O)Nc1nc(-c2ccc(F)c(F)c2)cs1	9.2µM*	-0.1%[57.1 µM]	-2.4%	9.4%	?	-5.2%[57.1 µM]	-12.5%	-18.2%	13µM*
O=C(Nc1nc(-c2ccc(S(=O)(=O)N3CCCCCC3)cc2)cs1)c1ccccc1	2.91µM*	16.1%	6.9%	0.7%	.	5.0%	0.3%	7.9%	4.11µM*
COc1cccc(N2CC(NC(=O)c3cc(Cl)ccc3OC)CC2=O)c1 (stereo unspecified)	.	10.5%[57.1 µM]	30.1%	.	-2.8%	-3.1%[57.1 µM]	.	.	.
CC(=O)c1c(C)[nH]c(C(=O)OCCCCN2C(=O)c3ccccc3C2=O)c1C	5.8µM*	15.4%	3.2%	0.2%	-18.5%	0.4%	1.2%	-5.9%	.
COc1ccccc1/C=C/C(=O)N1CCc2cc(OC)c(OC)cc2C1C (stereo unspecified)	?	-0.5%	4.8%	-0.3%	-11.5%	1.6%	2.5%	-5.7%	7.31µM*
CC(=O)NC1CCCc2c1cnn2-c1ccc(C(C)(C)C)cc1 (stereo unspecified)	-24.3%	18.7%[57.1 µM]	7.1%	3.8%	-8.3%	9.4%[57.1 µM]	.	.	.
O=C(O)/C=C/c1cn(-c2ccccc2)nc1-c1ccc2c(c1)OCCO2	?	8.3%	1.0%	4.9%	-13.2%	3.8%	.	.	.
O=C(CN1C(=O)c2ccccc2S1(=O)=O)c1ccc2c(c1)OCCCO2	0.184µM*	22.6%[57.1 µM]	-0.3%	-1.0%	-2.0%	11.6%[57.1 µM]	0.8%	-7.8%	8.2µM*
CCOc1ccc(S(=O)(=O)NCc2ccncc2)cc1NC(=O)c1ccccc1	0.461µM*	-8.1%	2.4%	-4.2%	-13.3%	-5.3%	3.8%	0.0%	3.66µM*
CCN(CC)C(=O)c1ccc2c(c1)N(Cc1ccccc1F)C(=O)c1ccccc1S2=O (stereo unspecified)	8.8%	17.9%	15.1%	.	7.0%	3.4%	.	.	.
Cc1ccccc1C(=O)N1CCc2cc(-c3nc(NC(=O)Cc4ccc5c(c4)OCO5)sc3C)ccc21	4.61µM*	32.6%	-9.7%	-8.7%	-8.9%	0.1%	-16.0%	-9.0%	5.8µM*
